# Screening results: PubChem, National Center for Advancing Translational Sciences (NCATS)
# Hits are enriched below; roughly 9.9% of the tested compounds scored in any of these assays.
# KB-3-1 cytotox – qHTS assay for MDR1-selective chemotherapeutics: Primary screen using the parental adenocarcinoma cell KB-3-1; KB-3-1 viability, CellTiter-Glo ATP luminescence, 72 h; 400,000 compounds, 1.4% hits; AID 1347075, 2019; Potency, µM (highest dose often 46.1 µM), hits mostly cytotoxic; also: potency is read from the fitted curve at half-maximal effect; % is scaled to controls: 0 for no effect and ±100 for the full control effect; nearly all actives have a fitted effect of over 60% in size
#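 Luminescent ATP read-out (CellTiter-Glo) measures survival of drug-naive KB-3-1 cells after 72 h compound exposure at 37 °C. Titration series was screened from lowest to highest concentration, with DMSO vehicle plates as background controls.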
# KB-V1 cytotox – qHTS assay for MDR1-selective chemotherapeutics: Primary screen using the drug-selected MDR subline cells KB-V1; KB-V1 MDR cells viability, CellTiter-Glo, 72 h; Potency, µM (series often up to 46.1 µM), most hits filed as cytotoxic; 400,000 compounds, 3.4% hits; also: potency is read from the fitted curve at half-maximal effect; % is scaled to controls: 0 for no effect and ±100 for the full control effect; nearly all actives have a fitted effect of over 60% in size
#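 qHTS viability screen in drug-selected KB-V1 MDR cells: 72 h compound treatment at 37 degrees C, ATP luminescence end point.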
# MCF10A rerep – A quantitative high throughput screen for small molecules that induce DNA re-replication in MCF 10a normal breast cells; MCF 10A DNA re-replication, Hoechst nuclear intensity, 48 h; Potency, µM (titrated, usually from 46.1 µM), for inactives: at the top dose activity, positive = re-replication, actives largely listed as activators; 350,000 compounds, 2.9% hits; also: potency is read from the fitted curve at half-maximal effect; % of control where 0% means no effect; nearly all actives have a fitted effect of over 50% in size
# IL1B secr inh – qHTS for Inhibitors of Inflammasome Signaling: IL-1-beta AlphaLISA Primary Screen; THP-1 LPS/ATP IL-1B secretion, AlphaLISA, 16 h; active compounds read low; 360,000 compounds, 4.7% hits; activity change, % at 57.5 µM; in the data active = activity change below about -50%; inconclusive = mostly about -30% to -49%; also: % is scaled to controls: 0 for no effect and ±100 for the full control effect
#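 Secreted IL-1B measured by AlphaLISA bead assay after 16 h compound exposure of THP-1 cells; compounds (final up to 57.5 uM) added 1 h before LPS (250 ng/mL) and ATP (1.25 mM) stimulation; lower signal means less secretion.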
# SW480 rerep – A quantitative high throughput screen for small molecules that induce DNA re-replication in SW480 colon adenocarcinoma cells; SW480 DNA re-replication, Hoechst DNA content imaging, 48 h; 340,000 compounds, 1.8% hits; Potency, µM (top dose mostly 46.1 µM), without a hit: top-dose re-replication activation, hits mostly activators; AID 624297, 2012; also: potency is read from the fitted curve at half-maximal effect; % of control where 0% means no effect; nearly all actives have a fitted effect of over 55% in size
#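 Per well, 250 cells were exposed to pinned compound for 48 hr. Nuclear DNA was visualised with Hoechst (40 min, 37 C) and total object intensity recorded by fluorescence scanning.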
# Active calls of the source: *; i = inactive; ? = inconclusive; nt = no result shown; [ ] = dose if it differs, or a comment. Unless noted, calls follow the shape of the dose curve; as a rule, active = well fitted curve in the direction sought with a large enough effect; inconclusive = small, poorly fitted or top-dose-only effect, or another doubt; inactive = no such curve, though single readings can be large; an effect the other way counts as inactive or inconclusive.
SMILES,KB-3-1 cytotox,KB-V1 cytotox,MCF10A rerep,IL1B secr inh,SW480 rerep
O=C(O)c1ccc(-c2nnn(Cc3cccc(C(F)(F)F)c3)n2)cc1,i,i,1%,34,-9%
COC(=O)c1cc(NS(=O)(=O)c2ccc(NC(C)=O)cc2)ccc1Cl,i,i,-5%,-74*,-27%
C[n+]1cccc(C(=O)NNC(=O)C23CC4CC(CC(C4)C2)C3)c1,i,i,-4%,-1,-12%
CCN(C(=S)NC(=O)c1ccccc1Br)C1CCCCC1,i,i,3%,0,0.52µM*
N/C(=N\c1nnc(-c2ccncc2)s1)Nc1ccc(Cl)c(Cl)c1,i,i,nt,nt,nt
O=C(O)[C@@H]1CSCN1,nt,nt,2%,nt,0%
CCc1ccc(C(O)c2ncc(-c3ccc(C)cc3)[nH]2)cc1 (stereo not drawn),i,?,nt,-23,nt
FC(F)(F)c1cccc(Cn2c3[n+](c4ccc(C(F)(F)F)cc42)CCCCC3)c1,i,i,10%,-77*,1%
COc1ccc(Cl)cc1C(=O)Nc1ccc(NC(C)=O)cc1,i,i,-7%,-14,-27%
O=C(NC(O)C(=O)c1ccccc1)c1ccccn1 (stereo not drawn),?,i,29%,4,6%
COc1ccccc1-n1cnnc1SCC(=O)c1cc(C)n(Cc2cccs2)c1C,i,16µM*,9%,0,-5%
CCCCCCCCCCCCCCCCCCNc1ccn(C2OC(COP(=O)(O)OCC3OC(n4cc(F)c(=O)[nH]c4=O)CC3O)C(O)C2O)c(=O)n1 (stereo not drawn),?,i,10µM*,-68*,21µM*
C[C@@H]1CN([C@H](C)CO)C(=O)c2cc(NC(=O)Nc3ccc(C(F)(F)F)cc3)ccc2O[C@H]1CN(C)Cc1ccc(Cl)c(Cl)c1,?,?,?,-80*,28%
CC(C)Cn1c(=S)[nH]c2cc(C(=O)NCc3ccccc3F)ccc2c1=O,i,?,15µM*,31,11%
CCN(c1ccccc1)S(=O)(=O)c1ccc(Cl)c(NC(=O)CN2CCN(C)CC2)c1,i,i,16µM*,1,12%
CNC(=S)/N=C(/Nc1ccccc1)c1ccccc1,i,i,5%,-69*,23%
CN(C)c1ccc(N=Nc2ccc(S(N)(=O)=O)cc2)cc1,i,i,0%,-24,-1%
CN(CC(=O)Nc1cccc(F)c1)CC(=O)NC(c1ccccc1)c1ccccc1,i,i,15%,-20,8%
COc1ccc(C2CC(C(F)(F)F)n3nc(C(=O)NCCN4CCOCC4)cc3N2)cc1 (stereo not drawn),i,i,-4%,4,3%
CCN(C(=O)COC(=O)c1cc(=O)[nH]c2ccccc12)C1CCS(=O)(=O)C1 (stereo not drawn),i,i,13%,-6,4%
c1cncc(CSc2ccc(-c3cccs3)nn2)c1,i,?,2%,-60*,0%
CCOc1ccccc1CNC(=O)c1cc2occc2n1C,i,i,-1%,10,0%
CC(=O)N1CC(c2ccccc2)C(c2ccc(Cl)cc2)=N1 (stereo not drawn),i,15µM*,5%,0,-2%
Cc1cc(CN(C)C(=O)c2cc(COc3ccc(F)cc3Cl)on2)n[nH]1,i,21µM*,-1%,-24,1%
CC(C)Cn1nc(NC(=O)c2ccco2)c2cc3ccccc3nc21,?,?,?,40,16µM*
SMILES,KB-3-1 cytotox,KB-V1 cytotox,MCF10A rerep,IL1B secr inh,SW480 rerep
O=C(CCCN1C(=O)/C(=C/c2cccs2)SC1=S)Nc1cccc(O)c1,i,i,?,-94*,?
Oc1ccc(Cl)cc1-c1cc(-c2ccccc2Cl)[nH]n1,?,?,-180%[0.0737 µM],13,?
CCOC(=O)c1c(N)sc2c(OCC)c(Br)ccc12,i,i,?,-24,21µM*
COc1ccc(-n2nc3c(c2NC(=O)c2c(-c4ccccc4Cl)noc2C)CS(=O)(=O)C3)cc1,i,9.2µM*,7%,0,3%
CCOC(=O)c1c(CSC(=N)N)n(-c2ccc(C)cc2)c2cc(Br)c(OC(C)=O)cc12,i,i,?,-76*,-5%
C=C1CC2C3C=C(C)C4=CC(=O)CCC4(C)C3CCC2(C)[C@@]1(OC(C)=O)C(C)=O (stereo partly drawn),nt,nt,10%,nt,-8%
CSCC(C)N1CCC(CO)(CCCc2ccccc2)CC1 (stereo not drawn),i,i,-2%[9.22 µM],9,-22%
c1ccc(-c2nnc(SCc3nc4ccccc4[nH]3)n2Cc2ccco2)nc1,i,2.6µM*,11%,12,3%
COC(=O)c1ccc(COc2cc([N+](=O)[O-])cc3cccnc23)o1,i,i,4%,0,-35%
COc1cc(CNC(=O)c2cc(-c3ccccc3)n[nH]2)cc(OC)c1OC,i,i,nt,nt,nt
Cc1ccc(O)c(NC(=O)Cc2ccc3ccccc3c2)c1,i,i,-19%,-65*,3%[9.22 µM]
CCN=C1S/C(=C\c2ccc(O)c(OCC)c2)C(=O)N1CC,i,18µM*,?,i,?
Cc1cccc(N2CCN(C(=S)c3ccc4c(c3)OCO4)CC2)c1,10µM*,i,1.3µM*,4,6.5µM*
CCN(CC)Cc1c(O)ccc2c([N+](=O)[O-])c(C)n(-c3ccc(OC)cc3)c12,?,i,7%,-75*,3%
NCc1cn(Cc2ccccc2)nc1-c1ccccc1,i,i,nt,nt,nt
CCSc1n[nH]c2nc3c(c(=O)n12)C1(CCCCC1)Cc1ccccc1-3,i,i,5.2µM*,24,-3%
COc1cnc(-c2ccccn2)nc1N(C)C,?,21µM*,13%,-58*,18µM*
CC(C)(C)NC(=O)C(c1ccncc1)N(Cc1ccco1)C(=O)c1ccc(-c2ccccc2)[nH]1 (stereo not drawn),i,?,21µM*,39,?
N=c1c(C(=O)NCC2CCCO2)cc2c(=O)n3ccccc3nc2n1Cc1ccccc1Cl (stereo not drawn),?,i,3.3µM*,17,21µM*
Cc1nn(-c2ccccc2)c(-n2cccc2)c1C(=O)N1CCN(c2ccccc2)CC1,i,i,nt,nt,nt
CN=C1S/C(=C\c2ccc(N3CCCC3)c(F)c2)C(=O)N1C,i,?,23µM*,-28,13µM*
Cc1cc(C)c2c(N)c(C(=O)c3ccc(Cl)c(Cl)c3)sc2n1,i,i,0%,-7,-4%
